Screening data as filed in PubChem BioAssay.
Shown are actives, neighbours in structure and some others; about 10% of the full set was active somewhere.
ALOX12 inhib – qHTS Assay for Inhibitors of 12-hLO (12-human lipoxygenase); 0.12% of 150,000 active; Potency, µM (doses to about 57.1 µM), inactives show top-dose activity change, negative = inhibition, usual class: inhibitors; purified 12-hLO, xylenol orange hydroperoxide absorbance; AID 1452, 2008; active means well fitted inhibition curve with a large enough effect; inconclusive means small, poorly fitted or top-dose-only effect; further: potency means the concentration at half of the fitted maximal effect; nearly all actives have a fitted effect of over 55% in size
Target sequence (P18054 whole entry, looked up): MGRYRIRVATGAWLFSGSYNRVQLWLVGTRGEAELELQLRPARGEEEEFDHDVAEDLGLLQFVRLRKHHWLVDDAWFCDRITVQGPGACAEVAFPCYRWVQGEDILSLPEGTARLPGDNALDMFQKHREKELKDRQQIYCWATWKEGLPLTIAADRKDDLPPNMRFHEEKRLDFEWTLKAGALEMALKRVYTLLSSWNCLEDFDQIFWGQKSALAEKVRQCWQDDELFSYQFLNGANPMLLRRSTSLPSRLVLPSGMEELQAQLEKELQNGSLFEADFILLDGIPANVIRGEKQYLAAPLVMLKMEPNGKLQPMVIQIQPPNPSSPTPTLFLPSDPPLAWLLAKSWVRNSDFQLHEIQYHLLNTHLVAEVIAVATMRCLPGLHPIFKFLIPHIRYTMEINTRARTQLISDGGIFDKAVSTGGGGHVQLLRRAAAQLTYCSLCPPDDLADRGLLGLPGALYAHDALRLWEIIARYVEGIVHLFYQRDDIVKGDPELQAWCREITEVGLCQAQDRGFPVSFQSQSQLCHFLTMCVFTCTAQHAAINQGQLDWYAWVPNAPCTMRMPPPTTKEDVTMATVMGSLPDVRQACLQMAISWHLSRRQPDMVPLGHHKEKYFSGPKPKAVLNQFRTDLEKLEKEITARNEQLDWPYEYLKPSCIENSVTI
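Purified human 12hLO (150 nM), preincubated 15 min with compound, then 40 uM arachidonic acid for 30 min, room temperature, Hepes pH 7.0 with 0.01% Triton X-100. Hydroperoxide detected by ferrous iron/xylenol orange; 573/405 nm absorbance ratio gives reaction progress.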
PNC assembly inh – High Content Assay for Compounds that inhibit the Assembly of the Perinucleolar Compartment; PC3M PTB-GFP, PNC prevalence imaging, 16 h; active compounds read low; activity change (PNC), negative = inhibition, % at 10 µM; 3.1% of 140,000 active; AID 2417, 2010;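 active means readout at or below -70, meaning at least 70% loss of cells showing the perinucleolar compartment, a nuclear body marking cancer cells; inconclusive means readout between -30 and a set limit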;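 further: plate controls were DMSO wells for no effect and camptothecin positive control wells for full effect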
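Read-out is percentage of cells bearing a perinucleolar compartment, from automated 20x imaging of fixed, Hoechst-stained PC3M PTB-GFP cells. Cells were seeded 4 h, then exposed 16 h to compound (23 nl of library stock) in duplicate plates.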
HPGD inh – qHTS Assay for Inhibitors of HPGD (15-Hydroxyprostaglandin Dehydrogenase); purified HPGD, NADH fluorescence kinetic, PGE2 substrate; Potency, µM, for the others: at the top dose activity change, negative = inhibition, actives largely listed as inhibitors; 4.3% of 150,000 active; 15-hydroxyprostaglandin dehydrogenase [NAD(+)] (Homo sapiens), P15428; further: potency means the concentration at half of the fitted maximal effect
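20 nM HPGD preincubated 15 min at room temperature with compound in 50 mM Tris-HCl pH 8, 0.01% Tween 20. Started with 1 mM NAD+ and 30 uM prostaglandin E2; NADH fluorescence (360/450 nm) read 5 times over 30-s intervals, last minus first.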
ALDH1A1 block – qHTS Assay for Inhibitors of Aldehyde Dehydrogenase 1 (ALDH1A1) | AID 1030, 2008 | 7.3% of 220,000 active | Potency, µM (titrated, usually from 75.3 µM), inactives show at the top dose activity, negative = inhibition, most hits filed as inhibitors | Aldehyde dehydrogenase 1A1 (Homo sapiens), P00352 | Purified ALDH1A1, NADH fluorescence, propionaldehyde substrate;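 further: potency means the concentration at half of the fitted maximal effect; plate controls were no enzyme wells and a reference inhibitor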
Lamin A splicing – qHTS Assay for Modulators of Lamin A Splicing | HeLa LMNA splicing GFP/RFP minigene ratio, 48 h | Potency, µM (series often up to 46.1 µM), for the others: at the top dose ratio change, negative = inhibition, most hits filed as inhibitors | 0.01% of 200,000 active | AID 1487, 2009; active means well fitted inhibition curve with a large enough effect in the signal ratio, with a control signal flat, not every such curve was filed as active; inconclusive means small, poorly fitted or top-dose-only effect, or effect the other way, or a change in a side signal; the % refers to the signal ratio; further: potency means the concentration at half of the fitted maximal effect
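S3 HeLa cells stably expressing lamin A-EGFP splicing minigene plus DsRed2, 600 cells/well, 48 h compound exposure at 37C. Laser-scanning cytometry; analysed as GFP (500-530 nm)/RFP (575-640 nm) total intensity ratio; 0.5% DMSO vehicle.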
Starred values were filed as active, the others as inactive; ? = inconclusive; . = not tested or not shown; [ ] = another dose, or the depositor's remark. Unless noted, the call rests on the fitted dose curve; in most records, active means well fitted inhibition curve with a large enough effect (not every such curve was filed as active); inconclusive means small, poorly fitted or top-dose-only effect, or another doubt; inactive means no such curve, though single readings can be large or run the other way. Unless noted, on the % scale 0 is the no-effect control and ±100 the full control effect.

SMILES | ALOX12 inhib | PNC assembly inh | HPGD inh | ALDH1A1 block | Lamin A splicing
CCC(CO)NC(=O)c1cccc(S(=O)(=O)N2c3ccccc3CC2C)c1 (centres undefined) | -2% | -19 | 1% | 6% | 3%
c1ccc(SC(Sc2ccccc2)c2ccc3c(c2)OCO3)cc1 | 1%[11.4 µM] | . | -2% | 0%[13.5 µM] | .
CCN1CCC(N(Cc2ccc3c(c2)OCO3)C(=O)Nc2cc(Cl)ccc2C(=O)OC)CC1 | . | . | . | . | -20%[46 µM]
Cc1ccccc1N1CC(O)(c2ccccc2)[N+]2=C1SCC2 (centres undefined) | -16% | -23 | -3% | 13µM* | -10%
CCOC(=O)C1=C(C)NC(=O)C1CC(=O)Nc1ccccc1 (centres undefined) | -5% | ? | 35µM* | 24% | -13%
CN(/N=C/c1ccncc1)c1cnc2ccccc2n1 | . | . | . | 1% | -1%[46 µM]
O=C(CSc1nc2ncc(Br)cc2[nH]1)Nc1ccc2c(c1)OCO2 | -4% | 34 | . | 25µM* | -5%
O=C(CSc1nnnn1C1CC2CCC1C2)Nc1ccnc2ccccc12 (centres undefined) | 0% | -15 | ? | 2.5µM* | ?
FC(F)(F)c1n[nH]c(=S)n1/N=C/c1ccco1 | 0% | -9 | -9% | -8% | -4%
COc1ccc(CNC(=O)CN(C(=O)CCC(=O)Nc2ccccn2)c2ccccc2OC)cc1 | -7% | 5 | . | ? | -1%
O=C(CSc1n[nH]c(-c2ccncc2)n1)c1ccccc1 | -4% | 20 | ? | -7% | ?
COCCNC(=O)CSc1nc2ccccc2c(=O)n1CCC(=O)NCCc1ccc(OC)c(OC)c1 | . | . | . | 14µM* | .
CC(C)Sc1oc(-c2ccco2)nc1S(=O)(=O)c1ccc(F)cc1 | -14% | ? | -24% | 20µM* | -3%
CCC(C)(C)NC(=O)C(c1ccc(F)cc1)N(Cc1ccc(OC)cc1)C(=O)c1cnccn1 (centres undefined) | . | . | . | 0% | .
Cc1ccc(CNc2ncc(-c3ccc4c(c3)OCO4)n2C)cc1 | -21% | ? | -19% | 16µM* | 5%
COc1cc2cc(CN(Cc3cccs3)C(=S)Nc3cccc(C)c3)c(=O)[nH]c2cc1OC | -1% | -113* | -26% | ? | -8%
O=C(Nc1ccccc1)N(Cc1cccs1)c1ccc(F)cc1 | . | . | . | . | 7%[46 µM]
CCOC(=O)c1nn(-c2ccc(C)c(C)c2)c(=O)c2c(N)scc12 | ? | ? | . | -3% | 4%
Cc1ccccc1NC(=O)CSc1nc2ccc(NC(=O)c3ccccc3)cc2s1 | . | . | . | . | 12%[46 µM]
CSc1ccc(S(=O)(=O)N(CC(=O)NN=C2CCN(C)CC2)c2ccc(C)cc2)cc1 | . | . | . | 5µM* | .
Cc1ccccc1OCCc1c(C)[nH]c(=S)[nH]c1=O | . | . | . | 20µM* | ?
CCOc1ccc(NCC(=O)Nc2ccc(C)cc2C)cc1 | -16% | 20 | -3% | 1.8µM* | 0%
CCOc1ccccc1NC(=O)COC(=O)CNS(=O)(=O)c1ccc(C)cc1 | 0% | -116* | -8% | -9% | -4%
Cc1ccc(C)c(Cc2c(C)nc3c(C(=O)NCc4ccc5c(c4)OCO5)cnn3c2C)c1 | 9% | -92* | ? | ? | -19%
CC(C)CN(C)Cc1c(C(=O)N2CCc3ccccc3C2)nc2ccc(Cl)cn12 | . | . | . | 7.9µM* | 4%[46 µM]
